This passage reports Potency and max response results from PubChem BioAssay (Tox21).

Unmarked numbers belong to inactive results. Results filed as inconclusive are left out. Active and inactive are the calls of the source. The call rests on the fitted dose curve; in most records, active means well fitted curve in the direction sought with a large enough effect in the repeat runs; inconclusive means weak or mixed curves; inactive means no such curve, though single readings can be large; an effect the other way counts as inactive or inconclusive.

Assay [1] can be described thus: qHTS RealTime-Glo MT Cell Viability Assay in HepG2 cells - 40 hour (AID 1224870). Further: nearly all actives have a fitted effect of over 50% in size. Further: potency means the concentration at half of the fitted maximal effect. The essentials: (§1)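 HepG2 cells mixed with RealTime-Glo MT reagents (NanoLuc plus cell-permeant prosubstrate) were seeded at 600 cells/well, incubated 5 h at 37 C/5% CO2, then pinned with compounds in DMSO; nonlytic luminescence tracked viability during 40 h treatment.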
A short description of assay [2]: A CellTox Green Cytotoxicity Assay to monitor cytotoxicity in HEK293 cells - 40 hour (AID 1224871). Further: nearly all actives have a fitted effect of over 45% in size. Further: potency means the concentration at half of the fitted maximal effect. Summed up:
(§2)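 HEK293 cells premixed with CellTox Green dye were seeded at 600 cells/well and left 5 h at 37 C/5% CO2 before pin transfer of 23 nL compound in DMSO. Fluorescence from dye bound to dead-cell DNA was read during 40 h treatment.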

The nature of assay [3]: qHTS RealTime-Glo MT Cell Viability Assay in HEK293 cells - 16 hour (AID 1224872). Further: nearly all actives have a fitted effect of over 50% in size. Further: potency means the concentration at half of the fitted maximal effect. The essentials:
(§3)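 Reads taken at 0, 8, 16, 24, 32 and 40 h from the same wells. HEK293 cells (600/well) carried RealTime-Glo reagents from seeding, with compound added after a 5 h settle at 37 C.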

Assay [4] is described as follows: qHTS RealTime-Glo MT Cell Viability Assay in HEK293 cells - 40 hour (AID 1224874). Further: nearly all actives have a fitted effect of over 50% in size. Further: potency means the concentration at half of the fitted maximal effect. As to conditions: RealTime-Glo luminescence; max response: hits give low values. The essentials: (§4)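 HEK293 cells mixed with RealTime-Glo reagents (NanoLuc plus cell-permeant prosubstrate) at 600 cells/well, preincubated 5 h at 37 C/5% CO2, then given 23 nL compound in DMSO. Nonlytic luminescence from viable cells was read at 0, 8, 16, 24, 32 and 40 h.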
A general note: In qHTS, concentration-response curves come from the screen itself.

Assay [5] in a line: A CellTox Green Cytotoxicity Assay to monitor cytotoxicity in HEK293 cells - 24 hour (AID 1224875). Further: nearly all actives have a fitted effect of over 45% in size. Further: potency means the concentration at half of the fitted maximal effect. The essentials: as §2
Assay [6] can be described thus: A CellTox Green Cytotoxicity Assay to monitor cytotoxicity in HepG2 cells - 16 hour (AID 1224876). Further: nearly all actives have a fitted effect of over 45% in size. Further: potency means the concentration at half of the fitted maximal effect. The essentials:
(§5)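 HepG2 cells were seeded together with the CellTox Green dye at 600 cells/well, left 5 h at 37 C/5% CO2, then given compounds in DMSO. Fluorescence from dye bound to dead-cell DNA was read repeatedly over 40 h of treatment at 37 C.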

A short description of assay [7]: A CellTox Green Cytotoxicity Assay to monitor cytotoxicity in HepG2 cells - 40 hour (AID 1224879). Further: nearly all actives have a fitted effect of over 40% in size. The essentials: as §5
Assay [8] is described as follows: qHTS RealTime-Glo MT Cell Viability Assay in HEK293 cells - 0 hour (AID 1224880). Further: top concentration of the series differs between compounds; nearly all actives have a fitted effect of over 45% in size. The essentials: as §4
A short description of assay [9]: A CellTox Green Cytotoxicity Assay to monitor cytotoxicity in HepG2 cells - 0 hour (AID 1224882). Further: nearly all actives have a fitted effect of over 35% in size. The essentials: as §5
The nature of assay [10]: A CellTox Green Cytotoxicity Assay to monitor cytotoxicity in HepG2 cells - 32 hour (AID 1224883). Further: nearly all actives have a fitted effect of over 50% in size. Further: potency means the concentration at half of the fitted maximal effect. Summed up: as §5
Assay [11] in a line: A CellTox Green Cytotoxicity Assay to monitor cytotoxicity in HEK293 cells - 8 hour (AID 1224884). Further: nearly all actives have a fitted effect of over 35% in size. Further: potency means the concentration at half of the fitted maximal effect. Summed up:
as §2

Assay [12] is described as follows: qHTS RealTime-Glo MT Cell Viability Assay in HEK293 cells - 24 hour (AID 1224886). Further: nearly all actives have a fitted effect of over 50% in size. Further: potency means the concentration at half of the fitted maximal effect. Summed up:
as §3

Assay [13] in a line: qHTS RealTime-Glo MT Cell Viability Assay in HEK293 cells - 8 hour (AID 1224887). Further: nearly all actives have a fitted effect of over 50% in size. Further: potency means the concentration at half of the fitted maximal effect. The essentials:
as §4

Assay [14] in a line: A CellTox Green Cytotoxicity Assay to monitor cytotoxicity in HEK293 cells - 16 hour (AID 1224888). Further: nearly all actives have a fitted effect of over 35% in size. Further: potency means the concentration at half of the fitted maximal effect. Summed up:
as §2

The nature of assay [15]: qHTS RealTime-Glo MT Cell Viability Assay in HepG2 cells - 0 hour (AID 1224889). Further: nearly all actives have a fitted effect of over 50% in size. Summed up: (§6)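 HepG2 suspension premixed with RealTime-Glo reagents is plated at 600 cells per well and left 5 h at 37 C/5% CO2. Compounds in DMSO then go in, and bioluminescence reflecting viable cell number is recorded over 40 h.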
Assay [16] in a line: qHTS RealTime-Glo MT Cell Viability Assay in HepG2 cells - 32 hour (AID 1224877). Further: nearly all actives have a fitted effect of over 55% in size. Further: potency means the concentration at half of the fitted maximal effect. Summed up:
as §6

A short description of assay [17]: A CellTox Green Cytotoxicity Assay to monitor cytotoxicity in HepG2 cells - 24 hour (AID 1224878). Further: nearly all actives have a fitted effect of over 45% in size. Summed up:
as §5

Assay [18] can be described thus: qHTS RealTime-Glo MT Cell Viability Assay in HepG2 cells - 16 hour (AID 1224885). Further: nearly all actives have a fitted effect of over 50% in size. Further: potency means the concentration at half of the fitted maximal effect. Summed up: as §6
The nature of assay [19]: qHTS RealTime-Glo MT Cell Viability Assay in HepG2 cells - 8 hour (AID 1224873). Further: nearly all actives have a fitted effect of over 55% in size. The essentials:
as §1

A short description of assay [20]: A CellTox Green Cytotoxicity Assay to monitor cytotoxicity in HEK293 cells - 32 hour (AID 1224881). Further: nearly all actives have a fitted effect of over 40% in size. Further: potency means the concentration at half of the fitted maximal effect. Summed up: as §2
On the % scale 0 is the no-effect control and ±100 the full control effect.

As to `CC(C)=CCC/C(C)=C/CC/C(C)=C/C(=O)OCC(=O)[C@@]1(O)CC[C@H]2[C@@H]3CCC4=CC(=O)C=C[C@]4(C)[C@H]3[C@@H](O)C[C@@]21C`, the Potency entry in assay [1], in assay [2], in assay [5], in assay [6], in [7] and in assay [8] was “inactive” each time. The Potency entry in assay [9], in [10], in assay [11], in [14] and in assay [15] was “inactive” in each case. The Potency in [3] was 5.35 µM (active); in assay [4] it was 4.25 µM (active); in assay [12] it was 4.25 µM (active); in assay [13], 6.01 µM (active).

With `CCCCCCCCN`, the Potency entry in [1], in assay [2], in assay [3], in [5], in assay [6] and in assay [16] was “inactive” each time. The Potency result in assay [17], in assay [8], in assay [9], in assay [10], in assay [11] and in [18] was “inactive” in each case. Further, the Potency entry in assay [12], in assay [13], in [14] and in assay [15] was “inactive” throughout. The max response in assay [4] is -0.288%.

With `O=C(O)CCc1nc(-c2ccccc2)c(-c2ccccc2)o1`, the Potency entry in [1], in [2], in assay [19], in assay [5], in [6] and in [16] was “inactive” in each case. The Potency entry in assay [17], in assay [7], in [8], in assay [9], in assay [10] and in assay [11] was “inactive” throughout. Moreover, the Potency result in assay [18], in [12], in assay [13], in assay [14] and in assay [15] was “inactive” throughout. Also, the max response in assay [4] was 0.935%.

In the case of `OCCOCC#CCOCCO`, the Potency entry in [1], in [2], in [3], in [5], in [6] and in assay [17] was “inactive” throughout. Also, the Potency result in assay [7], in assay [8], in assay [20], in [9], in assay [10] and in [11] was “inactive” in each case. Besides, the Potency entry in assay [18], in [12], in assay [13], in assay [14] and in assay [15] was “inactive” each time. Moreover, the max response in assay [4] was 7.98%.

For the molecule `Cc1c(C)c2c(c(C)c1OC(=O)CCC(=O)OCCO)CC[C@@](C)(CCC[C@H](C)CCC[C@H](C)CCCC(C)C)O2`, the Potency entry in assay [1], in [2], in assay [19], in [5], in assay [6] and in assay [16] was “inactive” throughout. In addition, the Potency entry in assay [17], in [7], in assay [8], in assay [20], in [9] and in [10] was “inactive” each time. The Potency entry in [11], in [18], in assay [12], in assay [13] and in assay [14] was “inactive” each time. Besides, in assay [4], the max response was -18.9%.

With `CS(=O)(=O)c1ccc(-c2cn3ccccc3n2)cc1`, the Potency result in assay [1], in assay [2], in assay [3], in [5], in assay [6] and in assay [16] was “inactive” throughout. Besides, the Potency entry in assay [8], in [9], in assay [11], in [14] and in assay [15] was “inactive” in each case.

On to `Cc1ccc(C(C)(C)O)cc1`, for which the Potency entry in assay [1], in [2], in [19], in [5], in assay [6] and in [16] was “inactive” in each case. Also, the Potency entry in assay [17], in assay [7], in assay [8], in [20], in assay [9] and in assay [10] was “inactive” throughout. Besides, the Potency entry in [18], in [12], in assay [13], in [14] and in assay [15] was “inactive” each time. Further, in assay [4], the max response was -0.324%.

For `COC(=O)c1nc(Cl)c(Cl)nc1N`, the Potency is 12 µM (active) in assay [1]; 13.4 µM (active) in assay [2]; 12 µM (active) in assay [3]; 4.77 µM (active) in assay [4]; 10.7 µM (active) in [16]; 19 µM (active) in assay [20]. Also, the values for the Potency in [12] and in [13] were 9.52 µM (active) and 6.74 µM (active), respectively. For the same molecule, the Potency entry in [8] and in assay [11] was “inactive” each time.

Turning to `COc1cc(C(=O)NC2CCN(C)CC2)ccc1Nc1ncc2c(n1)N(C1CCCC1)CC(F)(F)C(=O)N2C`, the Potency in assay [1] is 44.9 µM (active); in [2], 35.7 µM (active); in [3], 2 µM (active); in assay [4] it was 0.0179 µM (active); in [5] it was 20 µM (active); in [6], 44.9 µM (active). Also, the Potency was 40 µM (active) in [16]; 25.2 µM (active) in assay [10]; 17.9 µM (active) in [11]; 40 µM (active) in [18]; 0.1 µM (active) in [12]; 17.9 µM (active) in [14]. The Potency result in assay [8], in assay [9] and in assay [15] was “inactive” throughout.

`Cc1ccccc1S`: the Potency entry in [1], in assay [2], in assay [19], in assay [5], in assay [6] and in assay [16] was “inactive” each time. Moreover, the Potency entry in [17], in assay [7], in assay [8], in [20], in [9] and in [10] was “inactive” in each case. For the same molecule, the Potency entry in assay [11], in assay [18], in assay [12], in [13], in [14] and in assay [15] was “inactive” in each case. Besides, in assay [4], the max response was -6.46%.

For `Oc1cccc(Nc2ccccc2)c1`, the Potency entry in [1], in assay [2], in assay [19], in [5], in [6] and in assay [16] was “inactive” throughout. The Potency result in [17], in [7], in assay [8], in [20], in assay [9] and in assay [10] was “inactive” each time. Also, the Potency result in assay [11], in assay [18], in assay [14] and in assay [15] was “inactive” each time. For the same molecule, the Potency in assay [4] is 12.8 µM (active); in assay [12] it was 14.4 µM (active); in [13] it was 11.4 µM (active).

With `Cc1ccco1`, the Potency result in assay [1], in assay [2], in assay [19], in [5], in assay [6] and in assay [16] was “inactive” throughout. Also, the Potency entry in [17], in [7], in [8], in [9], in [10] and in assay [18] was “inactive” throughout. In addition, the Potency entry in [12], in [13], in assay [14] and in assay [15] was “inactive” in each case. In [4], the max response is 15.4%.

`C[C@]1(Cn2ccnn2)[C@H](C(=O)O)N2C(=O)C[C@H]2S1(=O)=O`: the Potency result in [1], in assay [2], in [3], in assay [5], in assay [6] and in [16] was “inactive” in each case. Also, the Potency entry in assay [7], in assay [8], in [9], in assay [10], in assay [11] and in [18] was “inactive” throughout. Further, the Potency result in assay [12], in [13], in assay [14] and in assay [15] was “inactive” throughout. Also, the max response in assay [4] was 2.48%.
